{"source": "paper PMC5540273", "about": "(PLoS ONE, 2017);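 note: KINOMEscan kinase panel screen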", "data": [{"system": "DYRK1B", "conditions": "concentration: 1 μM, replicates: in singlicate; n = 1", "units": {"%Inh": "%"}, "values": [{"smiles": "Nc1ncc(-c2ccc3nccc(-c4ccncc4)c3c2)cc1S(=O)(=O)N1CCCCC1", "note": "[GSK1693850]", "%Inh": 2}, {"smiles": "COc1cccc(CC(=O)N2CCc3cc(-c4cn(C)c5ncnc(N)c45)ccc32)c1", "note": "[GSK2608899]", "%Inh": 22}, {"smiles": "CC(C)NCC(Cc1ccccc1)NC(=O)c1cc(Br)c(-c2ccnc3[nH]ccc23)s1.Cl.Cl", "note": "(stereo not shown) [GSK1383281]", "%Inh": 29}, {"smiles": "Nc1ncc(-c2cn[nH]c2)c2scc(-c3ccc4c(c3)CCN4C(=O)Cc3ccccc3)c12", "note": "[GSK2593067]", "%Inh": 0}, {"smiles": "Cc1cccc(Nc2nc(NCCN)ncc2C(N)=O)c1", "note": "[GSK1292139]", "%Inh": 27}, {"smiles": "CC(C)c1nc(-c2cccc(NS(=O)(=O)c3c(F)cccc3F)c2)c(-c2ccnc(Nc3ccc(N4CCOCC4)nc3)n2)s1.Cl", "note": "[GSK1723980]", "%Inh": 0}, {"smiles": "Cc1ccc(-c2ccc3occ(-c4ccc(S(C)=O)cc4)c3c2)nn1", "note": "(stereo not shown)", "%Inh": 33}, {"smiles": "COc1ccc(C2=C(Nc3cccc(O)c3)C(=O)NC2=O)cc1", "note": "[SB-390766]", "%Inh": 100}, {"smiles": "COc1ccc(NC(=O)c2ccoc2)cc1-c1ccc(C(=O)NCC2CC2)cc1", "note": "[GW810437]", "%Inh": 8}, {"smiles": "Cc1nn2c(=O)cc(N3CCO[C@H](C)C3)nc2n1Cc1cccc(Cl)c1Cl", "note": "[GSK2373693]", "%Inh": 11}, {"smiles": "Cl.O=C(Nc1ccc(Oc2ccc3[nH]c(NC(=O)c4ccco4)nc3c2)cc1)Nc1cc(C(F)(F)F)ccc1F", "note": "[GW683134]", "%Inh": 6}, {"smiles": "O=C(O)C(F)(F)F.O=c1[nH]ccc2nc(N[C@@H]3CCNC3)nc(Nc3ccc4c(c3)S(=O)(=O)CC4)c12", "note": "[GSK2181306]", "%Inh": 81}, {"smiles": "O=C(Nc1n[nH]c2cc(-c3cccs3)ccc12)C1CC1", "note": "[SB-731284]", "%Inh": 0}, {"smiles": "CNc1nccc(-c2ccc3c(N)n[nH]c3c2)n1", "note": "[GSK2206003]", "%Inh": 99.1}, {"smiles": "COc1cccc(NC(=O)NCCNc2ccnc(Nc3ccc(F)cc3)n2)c1", "note": "[GSK1379879]", "%Inh": 25}, {"smiles": "CN(c1ccc2c(c1)nc(NCc1ccccc1)n2C)c1ccnc(Nc2ccc(CS(C)(=O)=O)cc2)n1.Cl", "note": "[GW811603]", "%Inh": 0}, {"smiles": "Cc1ccc(O)cc1Nc1ccnc2cc(-c3ccc(CN4CCCCC4)o3)ccc12", "note": "[GW557777]", "%Inh": 0}, {"smiles": "Cc1cccc(Nc2nc(N[C@H]3CCCC[C@H]3N)ncc2C(N)=O)c1.Cl", "note": "[GSK986310]", "%Inh": 37}, {"smiles": "c1ccc(Oc2ccc(Nc3ccnc4cc(-c5ccc(CN6CCCCC6)o5)ccc34)cc2)nc1", "note": "[GW567143]", "%Inh": 0}, {"smiles": "CC(C)c1nc(-c2ccc(F)c(NS(=O)(=O)c3c(F)cccc3F)c2)c(-c2ccnc(Nc3ccc(N4CCOCC4)nc3)n2)s1", "note": "[GSK1804250]", "%Inh": 0}, {"smiles": "CCNc1nccc(-c2c(-c3ccc(F)cc3)ncn2C2CCN(C)CC2)n1", "%Inh": 0}, {"smiles": "Fc1cc(Cl)ccc1Nc1ccnc2cc(-c3ccc(CN4CCSCC4)o3)ccc12", "note": "[GW560106]", "%Inh": 0}, {"smiles": "NCCC(NC(=O)c1cc(Br)c(-c2ccnc3[nH]ccc23)s1)c1ccccc1.O=C(O)C(F)(F)F.O=C(O)C(F)(F)F", "note": "(stereo not shown) [GSK1307810]", "%Inh": 70}, {"smiles": "Cc1ccc(NC(=O)c2ccc(Cl)c(Cl)c2)cc1-c1ccc(C(=O)Nc2ccncc2)cc1", "note": "[GSK1398460]", "%Inh": 6}, {"smiles": "O=C(O)C(F)(F)F.O=c1[nH]ccc2nc(N[C@@H]3CCNC3)nc(Nc3cc(Cl)cc(Cl)c3)c12", "note": "[GSK2188764]", "%Inh": 21}, {"smiles": "Nc1ncnc2scc(-c3ccc(NC(=O)Cc4cc(F)ccc4F)cc3)c12.O=C(O)C(F)(F)F", "note": "[SB-731254-M]", "%Inh": 0}, {"smiles": "Cc1ccc(NC(=O)c2ccnc(N3CCCCC3)c2)cc1-c1ccc(C(=O)NCC2CC2)cc1", "note": "[GW775610]", "%Inh": 29}, {"smiles": "Fc1cc(Cl)ccc1Nc1ccnc2cc(-c3ccc(CN4CCOCC4)o3)ccc12", "note": "[GW560109]", "%Inh": 7}, {"smiles": "CS(=O)(=O)c1cccc(CNc2nc(Nc3ccc4c(c3)CCC(=O)N4)ncc2C(F)(F)F)c1", "%Inh": 61}, {"smiles": "Cc1cc(-c2c(-c3ccc(F)cc3)ncn2CCCN2CCOCC2)nc(N)n1", "note": "[SB-222517]", "%Inh": 20}, {"smiles": "CN1CCN(Cc2ccc(NC(=O)Nc3ccc(N(C)c4ccnc(Nc5ccc(CS(C)(=O)=O)cc5)n4)cc3)cc2)CC1.Cl", "note": "[GW827654]", "%Inh": 3}, {"smiles": "COc1cccc(C2=C(Nc3cccc(O)c3)C(=O)NC2=O)c1", "note": "[SB-390771]", "%Inh": 24}, {"smiles": "O=C(Nc1n[nH]c2nc(-c3cccc(O)c3)ccc12)C1CC1", "note": "[SB-711805]", "%Inh": 86}, {"smiles": "CN(c1ccc(NC(=O)Nc2cccc(Cl)c2)cc1)c1ccnc(N)n1.Cl", "note": "[GW830707]", "%Inh": 14}, {"smiles": "CC(=O)Nc1cn2nc(Oc3cccc(NC(=O)c4cccc(C(F)(F)F)c4)c3)ccc2n1", "%Inh": 0}, {"smiles": "COc1ccc(C)c(Nc2ccnc(Nc3ccc(-c4cnc[nH]4)cc3)n2)c1.Cl", "note": "[GW784041]", "%Inh": 0}, {"smiles": "Cl.Cl.NC(CNC(=O)c1cc(Br)c(-c2ccnc3[nH]ccc23)s1)c1ccccc1", "note": "(stereo not shown) [GSK1322949]", "%Inh": 95}]}]}
